Test results taken from PubChem BioAssay (Tox21).
Records with an inconclusive call do not appear. Calls of active or inactive are those of the source. Unless noted, the call rests on the fitted dose curve; in most records, active means well fitted curve in the direction sought with a large enough effect in the repeat runs; inconclusive means weak or mixed curves; inactive means no such curve, though single readings can be large; an effect the other way counts as inactive or inconclusive.

Columns and labels:
[1] = qHTS assay to identify small molecule agonists of the vitamin D receptor (VDR) signaling pathway - cell viability counter screen (AID 743224); details: VDR-bla HEK293T viability, CellTiter-Glo luminescence, 16 h; series mostly up to 62.6 µM; further: on the % scale 0 is the no-effect control and ±100 the full control effect; nearly all actives have a fitted effect of over 50% in size
In short: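 Viability is measured in the same wells as the VDR-bla reporter assay: after 16 h compound treatment and 2 h substrate loading, CellTiter-Glo is added and luminescence read 30 min later.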

[2] = qHTS assay to identify small molecule antagonists of the vitamin D receptor (VDR) signaling pathway - cell viability counter screen (AID 743225); details: VDR-bla HEK293T viability, CellTiter-Glo luminescence, 16 h; series mostly up to 61 µM; further: on the % scale 0 is the no-effect control and ±100 the full control effect; nearly all actives have a fitted effect of over 50% in size
In short: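 Parallel cytotoxicity test: VDR-UAS-bla HEK 293T, 3 nM (final) 1-alpha,25-dihydroxyvitamin D3 with test compound, 16 h, 37C. Endpoint is CellTiter-Glo luminescence in the same wells.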

[3] = qHTS assay to identify small molecule agonists of the NFkB signaling pathway (AID 1159509; active means well fitted curve in the direction sought with a large enough effect in the signal ratio in the repeat runs, not every such curve was filed as active; the % refers to the signal ratio; further: on the % scale 0 is the no-effect control and ±100 the full control effect); details: NFkB-bla ME-180 cells, beta-lactamase FRET ratio, 5 h; series mostly up to 61 µM
In short: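 NFkB-bla ME-180 cells with a beta-lactamase reporter under an NF-kB response element were plated overnight, treated with compounds in DMSO for 5 hr at 37 C, then loaded with FRET substrate for 1.5 hr at room temperature.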

[4] = qHTS assay to identify small molecule agonists of the NFkB signaling pathway - cell viability counter screen (AID 1159515; calls by dose curve; further: on the % scale 0 is the no-effect control and ±100 the full control effect; nearly all actives have a fitted effect of over 55% in size); details: NFkB-bla ME-180 viability, CellTiter-Glo luminescence, 5 h; series mostly up to 61 µM
In short: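 Multiplexed viability readout: after the 5 hr compound exposure and 1.5 hr FRET substrate step, CellTiter-Glo reagent went into the same NFkB-bla ME-180 wells; ATP luminescence was measured after 30 min at room temperature.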

[5] = qHTS assay to identify small molecule agonists of the endoplasmic reticulum stress response signaling pathway - cell viability counter screen (AID 1159517; calls by dose curve;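 further: HeLa cells carrying an ER stress response element beta-lactamase reporter; on the % scale 0 is the no-effect control and ±100 the full control effect; nearly all actives have a fitted effect of over 50% in size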); details: ESRE-bla HeLa viability, CellTiter-Glo luminescence, 5 h; series mostly up to 61 µM
In short: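 Cells, HeLa ESRE-bla; density, 1,500/well; dosing, 5 hr at 37 C, 5% CO2; readout, CellTiter-Glo luminescence after 30 min RT.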

[6] = qHTS assay to identify small molecule antagonists of the retinoid-related orphan receptor gamma (ROR-gamma) signaling pathway - cell viability counter screen (AID 1159520); details: Tet-on RORgamma CHO cells viability, ATP luminescence, 16 h; series mostly up to 92.4 µM; further: on the % scale 0 is the no-effect control and ±100 the full control effect; nearly all actives have a fitted effect of over 50% in size
In short: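 Cytotoxicity was read from cellular ATP (CellTiter-Glo luminescence) after 16 hr at 37 C with 1 uM doxycycline induction. The inducer was added 2 hr after compound transfer to Tet-on ROR gamma CHO cells.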

[7] = target: Nuclear receptor ROR-gamma (Homo sapiens) (UniProt P51449); assay: qHTS assay to identify small molecule antagonists of the retinoid-related orphan receptor gamma (ROR-gamma) signaling pathway (AID 1159521); details: Tet-on RORgamma CHO cells, RORE-luciferase, 16 h; series mostly up to 92.4 µM
In short: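 Decreased RORE-driven luciferase luminescence indicates antagonism. Tet-on RORγ CHO cells received compound, then 1 uM final doxycycline 2 h later; signal read after 16 h incubation.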

[8] = qHTS assay to identify small molecule agonists of the AP-1 signaling pathway - cell viability counter screen (AID 1159525; calls by dose curve; further: nearly all actives have a fitted effect of over 55% in size); details: ME-180 AP-1-bla cells viability, ATP luminescence, 5 h; series mostly up to 76.8 µM
In short: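 Luminescent ATP readout (Cell Titer Glo, 30 min RT), normalised to DMSO and tetra n-octyl ammonium bromide controls. Cells were ME-180 AP-1-bla in 0.5% dialyzed FBS Opti-MEM, with a 5 h, 37 °C compound exposure.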

[9] = qHTS assay to identify small molecule agonists of the AP-1 signaling pathway (AID 1159526; calls by dose curve; further: on the % scale 0 is the no-effect control and ±100 the full control effect); details: ME-180 (cervical carcinoma) AP-1-bla reporter, beta-lactamase FRET ratio, 5 h; series mostly up to 76.8 µM
[10] = target: Retinoic acid receptor RXR-alpha (Homo sapiens) (UniProt P19793); assay: qHTS assay to identify small molecule agonists of the RXR signaling pathway (AID 1159527; calls by dose curve; further: on the % scale 0 is the no-effect control and ±100 the full control effect; nearly all actives have a fitted effect of over 35% in size); details: HEK293T RXRa-UAS-bla, beta-lactamase ratio, 16 h; series mostly up to 76.8 µM
In short: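 16 hr incubation of compound-treated RXR-alpha-UAS-bla HEK 293T cells (2% charcoal-stripped FBS, 37 C) preceded a 2 hr room-temperature LiveBLAzer FRET substrate step and blue/green fluorescence measurement.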

[11] = qHTS assay to identify small molecule agonists of the RXR signaling pathway - cell viability counter screen (AID 1159529); details: RXR-alpha-bla HEK293T viability, CellTiter-Glo, 16 h; series mostly up to 76.8 µM
In short: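 In this parallel viability measure, GeneBLAzer RXR-alpha HEK 293T cells (2% charcoal-stripped FBS) were given a 5 hr preincubation, treated with compounds 16 hr at 37 C, and read by CellTiter-Glo luminescence.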

[12] = qHTS assay to identify small molecule antagonists of the retinoid acid receptor (RAR) signaling pathway - cell viability counter screen (AID 1159551); details: C3RL4 cells viability, ATP luminescence (CellTiter-Glo), 6 h; series mostly up to 92.4 µM; further: on the % scale 0 is the no-effect control and ±100 the full control effect; nearly all actives have a fitted effect of over 35% in size
In short: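 Cytotoxicity counter screen in C3RL4 cells: 6 h compound exposure with 1 uM retinol (final), viability from cellular ATP by luminescence.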

[13] = qHTS assay to identify small molecule antagonists of the retinoic acid receptor (RAR) signaling pathway (AID 1159552); details: C3RL4 RARE luciferase reporter, retinol-stimulated, 6 h; series mostly up to 92.4 µM
In short: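 C3RL4 RARE-luc cells, overnight plating; retinol 1 uM final added right after compound; 6 hr 37 C; luciferase read at 30 min RT.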

[14] = qHTS assay to identify small molecule agonists of the retinoic acid receptor (RAR) signaling pathway (AID 1159553); details: C3RL4 RARE luciferase reporter, agonist, 6 h; series mostly up to 73.3 µM; further: on the % scale 0 is the no-effect control and ±100 the full control effect
In short: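 Agonist activity was scored in C3RL4 cells bearing a retinoic acid response element luciferase construct. Cells were treated with compounds for 6 hr at 37 C, and luciferase signal was measured as luminescence.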

Sequence of Retinoic acid receptor RXR-alpha (Homo sapiens) (P19793 whole entry, looked up): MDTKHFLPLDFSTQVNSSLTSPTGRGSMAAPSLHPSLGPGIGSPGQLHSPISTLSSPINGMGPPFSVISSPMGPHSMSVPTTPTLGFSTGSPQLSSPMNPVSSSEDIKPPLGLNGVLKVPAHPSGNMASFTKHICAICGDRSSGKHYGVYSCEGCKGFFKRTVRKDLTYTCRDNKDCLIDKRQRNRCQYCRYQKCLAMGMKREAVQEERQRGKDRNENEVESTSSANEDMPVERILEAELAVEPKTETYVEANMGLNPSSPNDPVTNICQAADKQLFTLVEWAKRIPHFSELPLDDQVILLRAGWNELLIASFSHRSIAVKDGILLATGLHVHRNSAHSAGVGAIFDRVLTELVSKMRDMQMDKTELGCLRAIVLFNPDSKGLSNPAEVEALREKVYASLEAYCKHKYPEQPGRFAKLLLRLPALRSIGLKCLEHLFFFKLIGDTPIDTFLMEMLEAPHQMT

CNc1c2c(nn1C)CCCC2
inactive: Potency [1] | Potency [2] | outcome [3] | Potency [4] | Potency [5] | Potency [6] | Potency [7] | Potency [8] | outcome [9] | Potency [10] | Potency [11] | Potency [12] | Potency [13] | Potency [14]

CC(C)c1ccc(C#N)cc1
inactive: Potency [1] | Potency [2] | outcome [3] | Potency [4] | Potency [5] | Potency [6] | Potency [7] | Potency [8] | outcome [9] | Potency [10] | Potency [11] | Potency [12] | Potency [13] | Potency [14]

CC(O)Cn1cnc2c1c(=O)n(C)c(=O)n2C (stereo not drawn)
inactive: Potency [1] | Potency [2] | outcome [3] | Potency [4] | Potency [5] | Potency [6] | Potency [7] | Potency [8] | outcome [9] | Potency [10] | Potency [11] | Potency [12] | Potency [14]

CCCCCCCCCCCCCCN(C)C
inactive: Potency [2] | outcome [3] | Potency [4] | Potency [5] | activity, negative = cytotoxicity [6] 0.214% [at 19 µM] | activity change, negative = inhibition [7] -1.54% [at 19 µM] | viability change, negative = cytotoxic [8] 1.48% [at 15.8 µM] | activation [9] -14.8% [at 15.8 µM] | activation [10] 7.58% [at 15.8 µM] | activity change, negative = cytotoxicity [11] 0.892% [at 15.8 µM] | activity change, negative = cytotoxicity [12] 0.962% [at 19 µM] | activity, negative = inhibition [13] -4.35% [at 19 µM]
